High-throughput results from PubChem BioAssay.
Rows were chosen to be rich in hits. Some 0.51% of all compounds tested hit in one or more screens of this group.
AddAB inh – growth inhibition of E. coli expressing H. pylori AddAB, primary screen, AddAB inhibitor project, absorbance; inhibition, % at 11.9 µM; hit rate 0.29% among 330,000; in the data active = inhibition above about 12%
Tat export inh – E. coli Tat export inhibitors, primary screen, MC4100, TorA-mCherry reporter, fluorescence, single point. inhibition, % at 10 µM. hit rate 0.036% among 340,000. AID 488895, 2010;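 active = mean replicate inhibition at least 50% and at least half of replicates individually reaching 50%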;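 also: exported cargo escapes ClpAP degradation while cytoplasmic cargo is degraded and loses fluorescence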
E coli growth-1 – E. coli growth inhibition, primary screen, OD600; hit rate 0.21% among 330,000; OD600 absorbance (no concentration beside the values); Escherichia coli growth, 23 h; stronger effect = lower value; AID 1053175, 2014;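 active = OD600 absorbance below the run mean of sample wells minus 3.6 SD, in any replicate, cut at about 0.56 in these data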
phage Ecoli inh – growth loss of phage-infected E. coli, primary screen, RecBCD inhibitor project, absorbance, with phage, HTS. inhibition, % at 11.9 µM. hit rate 0.26% among 360,000; in the data active = inhibition above about 11%
E coli growth-2 – E. coli V3065 growth inhibition, primary screen, counter-screen for AddAB inhibitor project, absorbance, OD600; hit rate 0.27% among 330,000; inhibition, % at 11.9 µM; AID 449728, 2010; 18 h;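 active = inhibition above the campaign's mean inhibition across all tested compounds plus 3 SD, cut at about 9.9% in these data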;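 also: uninfected addAB+ strain grown without phage in ampicillin broth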
AddAB confirm – growth loss of phage-infected E. coli expressing H. pylori AddAB, confirmation, AddAB inhibitor project, absorbance, E. coli V3065, T4 phage, triplicate; OD; T4 phage with gene 2 nonsense mutations; shares compounds with AddAB inh; AID 488942, 2010; hit rate 64% among 880; inhibition, % at 11.9 µM;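 active = mean inhibition above a set limit taken from the earlier primary screen, cut at about 13% in these data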;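 also: higher means less bacterial growth since AddAB block lets phage replicate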
RecBCD counter – growth loss of RecBCD+ E. coli with mutant T4 phage, counter-screen for AddAB inhibitor project, absorbance, V66 E. coli; shares compounds with AddAB inh; OD growth; inhibition, % at 11.9 µM; hit rate 73% among 880;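 active = mean inhibition above the mean of solvent-only control wells plus 3 SD, cut at about 4% in these data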;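 also: optical density read after an 18 h incubation at 37 °C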
bact viab count – bacterial viability inhibition counter-screen, confirmation, counter-screen for AddAB inhibitor project, absorbance | inhibition, % at 11.9 µM | AID 488956, 2010 | shares compounds with AddAB inh | hit rate 35% among 880 | absorbance (AddAB counterscreen); in the data active = inhibition above about 25%
Each line names hits and unclear results; the compound was inactive in the other large screens (follow-up assays come after a bar, where shown).

CC(C)CC(NC(=O)c1nc[nH]c1C(=O)N(C)Cc1ccccc1)C(=O)OC(C)(C)C (stereo not given)	none (no result: AddAB inh, Tat export inh, phage Ecoli inh, E coli growth-2)
CC(C)C[C@@H]1CN=C(N)N1C[C@@H]1CCCN1C[C@@H](C(C)C)N1C[C@@H](Cc2ccccc2)N(CCCC2CCCC2)C1=N	E coli growth-1 0.46
CCCCCCCN(c1ccccc1)[C@@H]1C[C@H]2CCCC(=O)N3CC[C@@H](C1)[C@@H]23	Tat export inh 50.8 (no result: AddAB inh, E coli growth-1, E coli growth-2)
CCCNC(=O)c1ccc2c(=O)c(O)c(-c3ccc(OC)cc3)[nH]c2c1	AddAB inh 18.1, E coli growth-2 16.4 (no result: phage Ecoli inh) | AddAB confirm inactive | RecBCD counter 12.7 | bact viab count inactive
CCC(C)[C@H](NC(=O)N1CCCCCC1)C(=O)O (stereo not given in full)	none
Oc1c(Br)cc(Br)cc1/C=N/Nc1ccc(Cl)nn1	none (no result: E coli growth-1)
Oc1cc(-c2ccc(N3CCCCC3)nc2)cc2cccnc12	AddAB inh 16, E coli growth-2 15 (no result: E coli growth-1, phage Ecoli inh) | AddAB confirm inactive | RecBCD counter 15 | bact viab count inactive
Cc1ccc(NC(=O)c2ccc(-n3cccn3)c([N+](=O)[O-])c2)cc1	none
O=C(CNC(=S)N(CCCN1CCOCC1)Cc1cccs1)N1CCCC1	E coli growth-1 0.54
COc1cc(OC)c(OC)cc1C=NNC(=O)c1ccc2nc[nH]c2c1	none (no result: AddAB inh, Tat export inh, phage Ecoli inh, E coli growth-2)
Cc1ccc(C=Nn2c(-c3ccc(Cl)cc3)n[nH]c2=S)o1	none (no result: AddAB inh, Tat export inh, phage Ecoli inh, E coli growth-2)
O=C(Nc1ccc(Cl)cc1)ON=C1CCCC1	AddAB inh 23.0 | AddAB confirm inactive | RecBCD counter inactive | bact viab count inactive
O=C(Nc1ccc(C2=NCCN2)cc1)c1ccc(C(=O)Nc2ccc(C3=NCCN3)cc2)c([N+](=O)[O-])c1	AddAB inh 27, Tat export inh 64, E coli growth-2 25 (no result: E coli growth-1) | AddAB confirm 86 | RecBCD counter 29 | bact viab count 28
CCCCCCCCCCS(=O)(=O)NN=Cc1ccc(O)cc1	none (no result: AddAB inh, Tat export inh, phage Ecoli inh, E coli growth-2)
COc1cc(NC(=O)c2cc(C3CC3)on2)c(OC)cc1Cl	AddAB inh 98.1, E coli growth-2 77.4 | AddAB confirm inactive | RecBCD counter inactive | bact viab count inactive
COc1cc(C2Nc3cc(Cl)c(S(N)(=O)=O)cc3S(=O)(=O)N2)cc(OC)c1OC (stereo not given)	none
COc1ccccc1C(=O)N/C(=C\c1ccccc1)C(=O)NC(C)C(=O)O (stereo not given)	AddAB inh 97, E coli growth-2 72 (no result: E coli growth-1) | AddAB confirm inactive | RecBCD counter inactive | bact viab count inactive
Cc1ccc2nc(-c3ccccc3O)c(Nc3ccc4c(c3)OCCO4)n2c1	none
C=CC(Cc1ccccc1)N(Cc1ccccc1)S(=O)(=O)N(Cc1ccccc1)C(C=C)Cc1ccccc1 (stereo not given)	none (no result: AddAB inh, Tat export inh, phage Ecoli inh, E coli growth-2)
COCC1=C(C(=O)OC(C)OC(=O)OC(C)C)N2C(=O)C(NC(=O)C(=NOC)c3csc(N)n3)C2SC1 (stereo not given)	E coli growth-1 0.283 (no result: AddAB inh, Tat export inh, phage Ecoli inh, E coli growth-2)
CC1=C(C(=O)OCC2CCCO2)C(c2coc3ccc(C)cc3c2=O)C2=C(CCCC2=O)N1 (stereo not given)	AddAB inh 99.3, E coli growth-2 91.3 | AddAB confirm inactive | RecBCD counter inactive | bact viab count inactive
Cn1c([N+](=O)[O-])cnc1COC(N)=O	AddAB inh 26.4, E coli growth-2 17.2 | AddAB confirm 78.5 | RecBCD counter 5.2 | bact viab count 56.9
COc1cccc(C(=O)NC2C(=O)N3C(C(=O)O)=C(COC(C)=O)CSC23)c1 (stereo not given)	none (no result: E coli growth-1)
O=C(Nc1ccc(Cl)c(C(F)(F)F)c1)c1ccco1	none
O=C(Nc1ccc(Cl)c(Cl)c1)Nc1ccccc1O	E coli growth-1 0.455
CCc1cccc(NC(=O)CCCSc2nc3ccccc3[nH]2)c1	AddAB inh 12 | AddAB confirm inactive | RecBCD counter inactive | bact viab count inactive
CCOc1ccc2[nH]c3c(NCCC(C)C)ncnc3c2c1	E coli growth-1 0.502 (no result: AddAB inh, E coli growth-2)
O=C(NCc1ccc(Cl)cc1)C1CCN(S(=O)(=O)c2cccc3nonc23)CC1	E coli growth-1 0.534
COC(=O)c1ccccc1NC(=O)CC(C)=NNC(=O)CC#N	none (no result: AddAB inh, Tat export inh, phage Ecoli inh, E coli growth-2)
CC(=NN(c1ccccc1)c1ccccc1)c1ccco1	none (no result: AddAB inh, Tat export inh, phage Ecoli inh, E coli growth-2)
CCOC(=O)c1cn(CC)c2cc(N3CCSCC3)c(F)cc2c1=O	AddAB inh 75, E coli growth-1 0.46, E coli growth-2 83 | AddAB confirm 97 | RecBCD counter inactive | bact viab count inactive
Cc1ccc2nc(/C(C#N)=C\c3ccc([N+](=O)[O-])o3)[nH]c2c1	AddAB inh 43.3, E coli growth-2 10.1 | AddAB confirm 67.4 | RecBCD counter 5.2 | bact viab count inactive
Cc1ccc2nc(-c3ccc(O)cc3)c(Nc3ccc4c(c3)OCCO4)n2c1	AddAB inh 16.6, E coli growth-2 14.1 | AddAB confirm inactive | RecBCD counter inactive | bact viab count inactive
O=C(NCc1cccnc1)Nc1ccc2c(c1)OCO2	AddAB inh 13.8 | AddAB confirm inactive | RecBCD counter inactive | bact viab count inactive
Cc1ccc(-c2ccc(C=NO)o2)cc1[N+](=O)[O-]	none (no result: AddAB inh, Tat export inh, phage Ecoli inh, E coli growth-2)
Cc1ccc(S(=O)(=O)C=C2NC(=O)CS2)cc1	none (no result: AddAB inh, Tat export inh, phage Ecoli inh, E coli growth-2)
C#CCOCCOCCOCCNc1nc(N2CCOCC2)nc(N2CCN(C(=O)C(CCC(=O)O)n3cc(C(N)C(C)CC)nn3)CC2)n1 (stereo not given)	none (no result: AddAB inh, Tat export inh, phage Ecoli inh, E coli growth-2)
NC(=NOC(=O)c1cccc(Br)c1)c1ccc(Br)cc1	none (no result: AddAB inh, Tat export inh, phage Ecoli inh, E coli growth-2)
N=C(N)c1ccc(/C=C/c2ccc(C(=N)N)cc2O)cc1	Tat export inh 76
COc1ccc(-n2c(C)cc(/C=N/Nc3nnc(C)n3N)c2C)cc1	AddAB inh 14 (no result: E coli growth-1) | AddAB confirm inactive | RecBCD counter inactive | bact viab count inactive
CCCCCCCCCCCCCCCCn1cc[n+](C)c1	Tat export inh inconclusive, E coli growth-1 0.066
CCn1cc(C(=O)O)c(=O)c2cc(F)c(N3CCNCC3)cc21	AddAB inh 99, Tat export inh 94, E coli growth-2 99 (no result: E coli growth-1, phage Ecoli inh) | AddAB confirm 103 | RecBCD counter 102 | bact viab count 103
C=CCN=c1scc(-c2ccco2)n1N=Cc1ccc(O)c(O)c1O	none (no result: AddAB inh, Tat export inh, phage Ecoli inh, E coli growth-2)
CCn1cc(C(=O)NC(C)C)c(=O)c2cc(F)c(N3CCN(C(=O)c4ccco4)CC3)cc21	AddAB inh 89.4, E coli growth-1 0.087, E coli growth-2 82.0 | AddAB confirm 99.4 | RecBCD counter inactive | bact viab count 35.4
NS(=O)(=O)c1ccc(-c2ccc(/C=C3\C(=O)Nc4ccccc43)o2)cc1	none (no result: Tat export inh, E coli growth-1, phage Ecoli inh)
O=C(Cc1ccc(Cl)cc1)NN=C1CCCc2ccccc21	none (no result: AddAB inh, Tat export inh, phage Ecoli inh, E coli growth-2)
Cc1ncc([N+](=O)[O-])n1CCOC(=O)c1ccccc1	none
CC(=O)Nc1ccc(S(=O)(=O)N2CCN(C(=O)C(=O)c3cccc(C(F)(F)F)c3)CC2)cc1	none (no result: AddAB inh, Tat export inh, E coli growth-1, E coli growth-2)
O=C(NCc1ccccc1)C(c1ccccc1)N(C(=O)c1csnn1)C1CC1 (stereo not given)	none
